# Measurements taken from PubChem BioAssay (NCATS).
# Results filed as inconclusive are left out. Unmarked numbers belong to inactive results. Calls of active or inactive are those of the source. Calls come from the whole dose curve; as a rule, active = well fitted activation curve with a large enough effect in the main read-out, with a control signal flat (not every such curve was filed as active); inconclusive = small, poorly fitted or top-dose-only effect, or effect the other way, or a change in a side signal; inactive = flat fitted curve, though single readings scatter.
# Target: 3',5'-cyclic-AMP phosphodiesterase 4B (Homo sapiens) (UniProt Q07343)
# Assay: qHTS Assay for Inhibitors of PDE-IV (AID 607); for activation (PDE inhibition): % of control where 0% means no effect
# Conditions: HEK293 ACTOne CNG channel cells, membrane potential fluorescence; series mostly up to 22.9 µM; activation (PDE inhibition): at the top concentration
# How it was run: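 HEK293 ACTOne cells with CNG channel (1000/well), endogenous PDE4; membrane potential dye, compounds up to 22.9 uM final. Fluorescence Ex 535/Em 590; RO 20-1724 (100 uM final) as reference.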
# Potency is the fitted concentration of half-maximal effect.
# 3',5'-cyclic-AMP phosphodiesterase 4B (Homo sapiens), sequence (Q07343 whole entry, looked up): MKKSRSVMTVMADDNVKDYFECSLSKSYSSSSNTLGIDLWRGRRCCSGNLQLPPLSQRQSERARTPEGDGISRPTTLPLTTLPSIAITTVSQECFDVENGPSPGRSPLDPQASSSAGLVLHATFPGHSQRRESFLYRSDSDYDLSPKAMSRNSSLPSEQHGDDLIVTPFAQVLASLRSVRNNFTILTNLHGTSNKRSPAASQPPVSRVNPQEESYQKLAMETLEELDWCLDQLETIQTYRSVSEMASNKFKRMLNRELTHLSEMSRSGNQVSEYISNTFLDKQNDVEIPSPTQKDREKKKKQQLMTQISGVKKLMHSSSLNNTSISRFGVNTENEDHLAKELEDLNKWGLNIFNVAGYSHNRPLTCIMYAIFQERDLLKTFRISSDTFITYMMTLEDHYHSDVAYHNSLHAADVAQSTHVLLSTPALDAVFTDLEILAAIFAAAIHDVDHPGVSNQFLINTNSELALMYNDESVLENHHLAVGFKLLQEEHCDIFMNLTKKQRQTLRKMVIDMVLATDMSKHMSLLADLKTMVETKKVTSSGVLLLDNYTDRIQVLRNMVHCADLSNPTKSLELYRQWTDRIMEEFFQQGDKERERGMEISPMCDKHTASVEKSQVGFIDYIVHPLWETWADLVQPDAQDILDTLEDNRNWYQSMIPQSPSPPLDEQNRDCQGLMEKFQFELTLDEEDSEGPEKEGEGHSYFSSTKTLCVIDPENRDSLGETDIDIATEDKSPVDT
Structure (SMILES),activation (PDE inhibition) [%],Potency
COc1ccc2c(c[n+](C)c3c4cc5c(cc4ccc23)OCO5)c1OC,-11.9,–
Cc1nccc2c1[nH]c1ccccc12,–,inactive
C[C@@H](N)Cc1cnc[nH]1,6.71,–
CC(=O)OCC1=C(C(=O)O)N2C(=O)[C@@H](N)[C@@H]2SC1,-0.862,–
C[C@@H]1O[C@H](C[N+](C)(C)C)C[C@H]1O,–,3160 nM (active)
O=C(O)CC[N+](=O)[O-],1.02,–
S=C(NC1CCCCC1)N1CCC(c2cnc[nH]2)CC1,-4.87,–
CC(=O)NCCc1c[nH]c2ccccc12,4.63,–
CC1=NN=C(c2ccc(N)cc2)c2cc3c(cc2C1)OCO3,1.47,–
CC(C)Oc1cccnc1N(C)C1CCN(Cc2ccccc2)CC1,-2.98,–
CNCCc1c[nH]c2ccc(O)cc12,-1.97,–
NCCc1c[nH]c2ccc(O)cc12,–,inactive
CN[C@@H]1C[C@@H](c2ccc(Cl)c(Cl)c2)c2ccccc21,28.5,–
CNCCc1ccc(O)c(O)c1,-10.1,–
CCCN1CCO[C@@H]2c3cc(O)ccc3OC[C@@H]21,21,–
CCCN1CCC[C@H](c2cccc(O)c2)C1,–,inactive
CCCN(CCC)[C@@H]1CCc2ccc(O)cc2C1,–,inactive
c1ccc2sc(C3(N4CCCCC4)CCCCC3)cc2c1,26.2,–
c1ccc(CCCN2CCN(CCOC(c3ccccc3)c3ccccc3)CC2)cc1,14.8,–
CCOC(=O)c1cncn1[C@H](C)c1ccccc1,9.45,–
CCCN1CCO[C@@H]2c3cc(O)ccc3OC[C@H]21,–,inactive
CC[C@@]1(O)C(=O)OCc2c1cc1n(c2=O)Cc2cc3ccccc3nc2-1,–,inactive
C#CCOC(=O)C1=CCCN(C)C1,–,398 nM (active)
NCc1cc(=O)[nH]o1,–,inactive
CCCCc1ccc(C(=O)O)nc1,–,inactive
O=c1cccc2n1CC1CNC[C@H]2C1,–,inactive
Clc1cnc(Oc2ccc(Oc3ncc(Cl)cc3Cl)cc2)c(Cl)c1,28,–
